Reference: PubChem BioAssay (Tox21)
Inconclusive results are not listed. Calls of active or inactive are those of the source. Unless noted, calls come from the whole dose curve.

What was measured:
[1] = Nuclear factor erythroid 2-related factor 2/antioxidant responsive element (Nrf2/ARE) small molecule agonists: qHTS cell viability counter screen in human keratinocytes (AID 1919968; active = well fitted curve in the direction sought with a large enough effect in the repeat runs; an effect the other way counts as inactive or inconclusive; note: nearly all actives have a fitted effect of over 55% in size)
Procedure, shortened: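 Seed 1,500 KeratinoSens cells per well, then incubate 5 h at 37 C/5% CO2. Add compounds in DMSO and incubate 23 h. Add CellTiter-Fluor, wait 1 h and read fluorescence.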

[2] = Nuclear factor erythroid 2-related factor 2/antioxidant responsive element (Nrf2/ARE) small molecule agonists: luciferase reporter gene qHTS assay in human keratinocytes (AID 1919969); note: nearly all actives have a fitted effect of over 35% in size
[3] = target: Gonadotropin-releasing hormone receptor (Homo sapiens) (UniProt P30968); test: Human gonadotropin-releasing hormone receptor (GnRHR) small molecule agonists, calcium flux assay in GnRHR-HEK293 cells (AID 1920063); note: nearly all actives have a fitted effect of over 35% in size
Gonadotropin-releasing hormone receptor (Homo sapiens), sequence (P30968 whole entry, looked up): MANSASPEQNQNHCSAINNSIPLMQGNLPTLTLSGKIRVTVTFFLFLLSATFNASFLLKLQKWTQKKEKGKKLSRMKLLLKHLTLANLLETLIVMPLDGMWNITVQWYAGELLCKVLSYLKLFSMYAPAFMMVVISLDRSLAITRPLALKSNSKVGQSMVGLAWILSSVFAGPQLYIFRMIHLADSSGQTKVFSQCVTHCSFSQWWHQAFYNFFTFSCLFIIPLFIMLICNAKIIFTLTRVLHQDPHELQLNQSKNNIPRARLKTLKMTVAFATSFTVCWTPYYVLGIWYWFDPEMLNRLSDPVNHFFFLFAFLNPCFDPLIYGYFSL
Procedure, shortened: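 Cells: HEK293 stably expressing human GnRHR. Steps: overnight (18 h) culture, 1 h calcium dye loading at 37 C, compound addition, kinetic fluorescence read at 480/540 nm. Each compound tested at 15 concentrations in triplicate.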

[4] = target: KiSS-1 receptor (Homo sapiens) (UniProt Q969F8); test: Human kisspeptin (KISS1R) small molecule agonists, calcium flux assay in KISS1R-HEK293 cells (AID 1920064; active = well fitted curve in the direction sought with a large enough effect in the repeat runs; an effect the other way counts as inactive or inconclusive)
KiSS-1 receptor (Homo sapiens), sequence (Q969F8 whole entry, looked up): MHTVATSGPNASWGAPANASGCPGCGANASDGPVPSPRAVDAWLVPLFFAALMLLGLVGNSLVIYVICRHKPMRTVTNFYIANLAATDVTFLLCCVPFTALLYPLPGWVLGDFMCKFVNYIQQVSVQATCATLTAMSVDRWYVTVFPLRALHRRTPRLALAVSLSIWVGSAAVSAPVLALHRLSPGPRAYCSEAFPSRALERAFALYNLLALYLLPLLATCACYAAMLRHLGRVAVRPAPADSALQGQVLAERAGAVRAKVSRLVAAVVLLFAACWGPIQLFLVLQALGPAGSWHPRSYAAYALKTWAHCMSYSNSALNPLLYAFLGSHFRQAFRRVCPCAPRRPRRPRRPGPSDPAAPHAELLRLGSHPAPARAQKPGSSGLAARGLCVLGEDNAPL
Procedure, shortened: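 Cells plated and incubated 18 h; dye added, 1 h at 37 C; compounds in DMSO pinned in; signal read at 480/540 nm every second for 3 min. Each compound tested at 15 concentrations in triplicate.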

[5] = G protein-coupled receptor (GPCR) small molecule agonists, calcium flux assay: HEK293 wild type cell line counter screen (AID 1920065)
Procedure, shortened: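 Counter-screen of the Tox21 10K library for non-specific calcium release: dye-loaded cells received compounds in DMSO and were monitored by kinetic fluorescence (480/540 nm, 3 min). Fifteen concentrations, run in triplicate.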

[6] = p53 small molecule agonists, cell-based qHTS assay with human liver microsomes (AID 1963577);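 note: p53 response element beta-lactamase reporter cells with liver microsomes plus NADPH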
Procedure, shortened: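 16 h, 37 C exposure of p53RE-bla cells to compounds with human liver microsomes and NADPH (0.5 mg/mL final each); detection via LiveBLAzer mixture, 2 h dark at room temperature.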

[7] = p53 small molecule agonists, cell-based qHTS assay with rat liver microsomes (AID 1963578)
Procedure, shortened: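 With rat liver microsomes and NADPH present (0.5 mg/mL final each), p53RE-bla cells are treated with compound for 16 h at 37 C. LiveBLAzer detection mixture is then applied for 2 h at room temperature in the dark.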

[8] = p53 small molecule agonists, cell-based qHTS assay with human liver microsomes: qHTS cell viability counter screen (AID 1963579); note: nearly all actives have a fitted effect of over 45% in size
Procedure, shortened: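 In this multiplexed counter screen, the reporter plates were subsequently treated with CellTiter-Glo so that cell viability, reflected by luminescence, could be recorded for p53RE-bla cells dosed 16 h with compounds under microsomal activation (HLM and NADPH).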

[9] = p53 small molecule agonists, cell-based qHTS assay (AID 1963582; active = well fitted activation curve with a large enough effect in the signal ratio in the repeat runs, not every such curve was filed as active; the % refers to the signal ratio)
Procedure, shortened: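 Quantitative HTS in p53RE-bla cells: after a 5 h settling period, compounds delivered in DMSO were left on cells for 16 h at 37 C, and reporter induction was measured as fluorescence following 2 h substrate loading.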

[10] = target: 5-hydroxytryptamine receptor 2A (Homo sapiens) (UniProt P28223); test: 5-hydroxytryptamine receptor 2A (HTR2A) small molecule antagonists, cell-based qHTS assay (AID 1963586); note: nearly all actives have a fitted effect of over 45% in size
5-hydroxytryptamine receptor 2A (Homo sapiens), sequence (P28223 whole entry, looked up): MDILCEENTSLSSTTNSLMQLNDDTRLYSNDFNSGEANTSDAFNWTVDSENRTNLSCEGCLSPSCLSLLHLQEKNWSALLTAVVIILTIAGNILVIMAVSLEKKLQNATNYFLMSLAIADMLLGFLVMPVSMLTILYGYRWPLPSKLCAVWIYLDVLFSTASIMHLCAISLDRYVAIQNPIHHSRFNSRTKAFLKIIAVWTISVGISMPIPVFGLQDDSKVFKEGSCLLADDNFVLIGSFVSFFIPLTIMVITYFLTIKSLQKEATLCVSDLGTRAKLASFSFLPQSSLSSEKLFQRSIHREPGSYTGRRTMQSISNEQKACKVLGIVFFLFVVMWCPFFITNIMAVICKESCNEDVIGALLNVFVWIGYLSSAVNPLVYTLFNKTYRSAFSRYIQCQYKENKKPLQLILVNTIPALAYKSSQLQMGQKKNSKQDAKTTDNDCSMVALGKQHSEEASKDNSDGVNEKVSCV
Procedure, shortened: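 Antagonist-mode intracellular calcium assay: DOI (4 nM) added after 5 min compound pre-incubation at room temperature to dye-loaded HTR2A-CHO cells. Fluorescence followed for 3 min, sampled every second.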

[11] = target: 5-hydroxytryptamine receptor 2A (Homo sapiens) (UniProt P28223); test: 5-hydroxytryptamine receptor 2A (HTR2A) small molecule agonists, cell-based qHTS assay (AID 1963587); note: nearly all actives have a fitted effect of over 30% in size
Procedure, shortened: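 HTR2A-CHO cells, plated 18 h at 37 C/5% CO2, dye-loaded 1 h at 37 C; compounds in DMSO added by pin tool (agonist mode). Intracellular calcium flux read as kinetic fluorescence on FDSS over 2 min at 1 s intervals.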

[12] = target: Muscarinic acetylcholine receptor M1 (Homo sapiens) (UniProt P11229); test: Cholinergic receptor muscarinic 1 (CHRM1) small molecule antagonists, cell-based qHTS assay (AID 1963588); note: nearly all actives have a fitted effect of over 40% in size
Muscarinic acetylcholine receptor M1 (Homo sapiens), sequence (P11229 whole entry, looked up): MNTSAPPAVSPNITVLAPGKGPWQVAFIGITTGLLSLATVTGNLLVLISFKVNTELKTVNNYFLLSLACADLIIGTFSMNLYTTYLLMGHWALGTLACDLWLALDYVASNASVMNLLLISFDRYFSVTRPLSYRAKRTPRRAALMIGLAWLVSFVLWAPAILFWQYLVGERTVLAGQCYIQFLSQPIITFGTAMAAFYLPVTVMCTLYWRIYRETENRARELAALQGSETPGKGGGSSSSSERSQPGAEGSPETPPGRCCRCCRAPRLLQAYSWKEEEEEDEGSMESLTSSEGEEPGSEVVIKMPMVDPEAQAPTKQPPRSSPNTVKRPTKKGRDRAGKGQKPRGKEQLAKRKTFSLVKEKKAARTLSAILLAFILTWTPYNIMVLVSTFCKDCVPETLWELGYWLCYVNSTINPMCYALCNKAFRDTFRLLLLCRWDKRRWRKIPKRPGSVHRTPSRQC
Procedure, shortened: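 CHRM1-CHO calcium-flux assay, antagonist mode. Cells were seeded 18 h, dye-loaded 1 h at 37 C and given compound for 5 min at RT, then acetylcholine was added at 50nM. FDSS fluorescence was read 3 min; 15 concentrations, three runs.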

[13] = target: Muscarinic acetylcholine receptor M1 (Homo sapiens) (UniProt P11229); test: Cholinergic receptor muscarinic 1 (CHRM1) small molecule agonists, cell-based qHTS assay (AID 1963589); note: nearly all actives have a fitted effect of over 35% in size
Procedure, shortened: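 Agonist-mode qHTS in CHO cells stably carrying human muscarinic M1. Intracellular calcium is tracked by fluorescence every second after compound transfer; each compound runs at 15 concentrations in three independent runs.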

[14] = cAMP Responsive Elements (CRE) small molecule agonists, cell-based qHTS assay (AID 1963590)
Procedure, shortened: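 Agonist mode qHTS in CRE-bla HEK 293T cells: compounds dosed from DMSO for 3 h at 37 C/5% CO2, followed by LiveBLAzer B/G FRET substrate for 2 h at room temperature.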

[15] = cAMP Responsive Elements (CRE) small molecule antagonists, cell-based qHTS assay (AID 1963591; active = well fitted inhibition curve with a large enough effect in the signal ratio in the repeat runs, not every such curve was filed as active; the % refers to the signal ratio)
Procedure, shortened: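 Antagonist mode: test compounds are co-incubated with the adenylyl cyclase activator NKH477 (0.25 uM final) on CRE-bla HEK293T cells for 3 h at 37 °C, followed by LiveBLAzer substrate loading.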

[16] = target: Beta-2 adrenergic receptor (Homo sapiens) (UniProt P07550); test: Adrenergic beta2 receptor (ADRB2) small molecule antagonists, cell-based qHTS assay (AID 1963592); note: series mostly up to about 92 µM; nearly all actives have a fitted effect of over 50% in size
Beta-2 adrenergic receptor (Homo sapiens), sequence (P07550 whole entry, looked up): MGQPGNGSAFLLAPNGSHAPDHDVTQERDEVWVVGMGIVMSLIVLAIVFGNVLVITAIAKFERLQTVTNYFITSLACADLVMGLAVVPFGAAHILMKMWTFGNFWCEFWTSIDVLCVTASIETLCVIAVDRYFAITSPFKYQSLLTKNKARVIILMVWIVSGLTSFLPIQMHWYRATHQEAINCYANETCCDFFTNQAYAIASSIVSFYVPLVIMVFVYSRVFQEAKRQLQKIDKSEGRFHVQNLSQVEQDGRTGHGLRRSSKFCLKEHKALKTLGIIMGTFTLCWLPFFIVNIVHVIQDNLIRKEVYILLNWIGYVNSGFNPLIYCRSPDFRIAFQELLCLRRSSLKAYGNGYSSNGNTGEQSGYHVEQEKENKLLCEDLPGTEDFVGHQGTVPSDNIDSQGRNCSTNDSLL
Procedure, shortened: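 Cells (CHO, stable ADRB2 overexpression) incubated 18-20hr at 37C; compounds added from DMSO; agonist mix (1nM isoproterenol, 100uM IBMX, 25uM Ro-20-1724) added; 0.5hr RT; d2-cAMP and anti-cAMP-cryptate added; 1hr RT; 665/615 nm read.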

[17] = target: Beta-2 adrenergic receptor (Homo sapiens) (UniProt P07550); test: Adrenergic beta2 receptor (ADRB2) small molecule agonists, cell-based qHTS assay (AID 1963593);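 note: CHO cells stably overexpressing human ADRB2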
Procedure, shortened: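 CHO cells stably over-expressing ADRB2 were plated overnight at 37C, then dosed with compounds plus a stimulation mix containing 100uM IBMX and 25uM Ro-20-1724 for 0.5hr at room temperature. cAMP was measured by HTRF competition, 1hr.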

[18] = target: D(2) dopamine receptor (Homo sapiens) (UniProt P14416); test: Dopamine D2 receptor (DRD2) small molecule agonists, cell-based qHTS assay (AID 1963594); note: nearly all actives have a fitted effect of over 35% in size
D(2) dopamine receptor (Homo sapiens), sequence (P14416 whole entry, looked up): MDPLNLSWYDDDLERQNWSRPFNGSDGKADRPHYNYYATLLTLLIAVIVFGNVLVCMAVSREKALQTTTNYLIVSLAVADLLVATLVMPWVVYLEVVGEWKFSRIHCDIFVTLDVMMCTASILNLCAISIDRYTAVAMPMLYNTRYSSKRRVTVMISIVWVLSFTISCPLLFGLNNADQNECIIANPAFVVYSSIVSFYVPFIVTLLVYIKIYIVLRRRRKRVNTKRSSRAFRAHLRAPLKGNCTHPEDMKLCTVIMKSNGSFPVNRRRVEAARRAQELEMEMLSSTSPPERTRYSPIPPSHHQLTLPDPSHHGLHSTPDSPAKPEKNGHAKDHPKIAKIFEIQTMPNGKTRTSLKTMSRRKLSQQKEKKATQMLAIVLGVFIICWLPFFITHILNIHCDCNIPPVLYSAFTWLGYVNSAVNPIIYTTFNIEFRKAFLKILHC
Procedure, shortened: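 HEK293 cells stably expressing DRD2 were cultured 24 h at 37 C, then given Ro20-1724 (0.1 mM final) and compounds for 10 min at room temperature. NKH477 (200nM) was then added for 30 min. cAMP was read by HTRF.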

[19] = target: D(2) dopamine receptor (Homo sapiens) (UniProt P14416); test: Dopamine D2 receptor (DRD2) small molecule antagonists, cell-based qHTS assay (AID 1963595; active = well fitted inhibition curve with a large enough effect in the signal ratio in the repeat runs, with a control signal flat; the % refers to the signal ratio)
Procedure, shortened: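 Antagonist mode in DRD2-HEK293 cells: after compound addition with 0.1 mM Ro20-1724, cells received quinpirole (12 nM) and NKH477 (200 nM) for 30 min at room temperature; HTRF cAMP read after 1 h detection.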
% is set by controls: 0 for no effect and ±100 for the full control effect.

CCCCCCCCCCCCS(=O)(=O)Cl
inactive: activity change, negative = cytotoxicity [1] -5.52% [at 19 µM] | activity, positive = activation [2] -14% [at 19 µM] | activity change [3] 1.68% [at 11.8 µM, active compounds read high] | activation [4] 0.356% [at 15.8 µM] | activation [5] -1.76% [at 11.8 µM] | activation [6] 0.955% [at 13.5 µM] | activation [7] -3.11% [at 13.6 µM] | activity change, negative = cytotoxicity [8] 0.65% [at 13.5 µM] | activation [9] -3.88% [at 13.5 µM] | activity, negative = inhibition [10] 6.87% [at 12.7 µM] | activation [11] 18.9% [at 15.9 µM] | activity, negative = inhibition [12] 0.609% [at 12.6 µM] | activation [13] 0.179% [at 15.8 µM] | activation [14] 1.16% [at 19 µM] | activity change, negative = inhibition [15] -6.5% [at 18.9 µM] | activity change, negative = inhibition [16] -6.85% [at 19 µM] | Potency [17] | activation [18] 0.808% [at 19 µM] | activity change, negative = inhibition [19] -2.33% [at 18.9 µM]

C=C(C)CCO
inactive: Potency [1] | Potency [2] | Potency [3] | outcome [4] | outcome [5] | Potency [6] | Potency [7] | Potency [8] | Potency [9] | Potency [10] | Potency [11] | Potency [12] | Potency [13] | Potency [14] | Potency [15] | Potency [16] | Potency [18] | Potency [19]

CCCCCCCC(=O)OCC
inactive: Potency [1] | Potency [2] | Potency [3] | outcome [4] | outcome [5] | Potency [6] | Potency [7] | Potency [8] | Potency [9] | Potency [10] | Potency [11] | Potency [12] | Potency [13] | Potency [15] | Potency [16] | Potency [18] | Potency [19]

CCC1(CO)COCOC1
inactive: Potency [1] | Potency [2] | Potency [3] | outcome [4] | outcome [5] | Potency [6] | Potency [7] | Potency [8] | Potency [9] | Potency [10] | Potency [11] | Potency [13] | Potency [14] | Potency [15] | Potency [16] | Potency [18] | Potency [19]

NC(Cc1ccc(Cl)cc1)C(=O)O (centres undefined)
inactive: activity change, negative = cytotoxicity [1] -10.3% [at 0.349 µM] | activity, positive = activation [2] -1.51% [at 0.349 µM] | activity change [3] -0.23% [at 0.217 µM, active compounds read high] | activation [4] -1.07% [at 0.29 µM] | activation [5] 1.18% [at 0.217 µM] | activation [6] 1.9% [at 0.249 µM] | activation [7] 0.185% [at 0.249 µM] | activity change, negative = cytotoxicity [8] -1.01% [at 0.249 µM] | activation [9] -0.216% [at 0.249 µM] | activity, negative = inhibition [10] -30.9% [at 0.233 µM] | activation [11] 0.604% [at 0.292 µM] | activity, negative = inhibition [12] 9.51% [at 0.232 µM] | activation [13] -0.299% [at 0.29 µM] | activation [14] -0.737% [at 0.349 µM] | activity change, negative = inhibition [15] 2.88% [at 0.349 µM] | activation [18] 0.127% [at 0.349 µM] | activity change, negative = inhibition [19] 0.383% [at 0.348 µM]

CCN(CC)C(C)=O
inactive: Potency [1] | Potency [2] | Potency [3] | outcome [4] | outcome [5] | Potency [6] | Potency [7] | Potency [8] | Potency [9] | Potency [10] | Potency [11] | Potency [12] | Potency [13] | Potency [14] | Potency [15]

O=C(O)c1ccccc1Cl
inactive: Potency [1] | Potency [2] | Potency [3] | outcome [4] | outcome [5] | Potency [6] | Potency [7] | Potency [8] | Potency [9] | Potency [10] | Potency [11] | Potency [12] | Potency [14] | Potency [16] | Potency [18] | Potency [19]
